# Screens from PubChem BioAssay.
# An excerpt weighted towards active compounds, which were near 3.5% of everything screened.
# MITF primary: human MITF inhibition, primary screen. AlphaScreen MITF homodimerization, bead proximity signal. O75030. inhibition, % at 2.6 µM. 650,000 tested, 0.91% active; in the data active = inhibition above about 50%
# Target sequence (O75030 whole entry, looked up): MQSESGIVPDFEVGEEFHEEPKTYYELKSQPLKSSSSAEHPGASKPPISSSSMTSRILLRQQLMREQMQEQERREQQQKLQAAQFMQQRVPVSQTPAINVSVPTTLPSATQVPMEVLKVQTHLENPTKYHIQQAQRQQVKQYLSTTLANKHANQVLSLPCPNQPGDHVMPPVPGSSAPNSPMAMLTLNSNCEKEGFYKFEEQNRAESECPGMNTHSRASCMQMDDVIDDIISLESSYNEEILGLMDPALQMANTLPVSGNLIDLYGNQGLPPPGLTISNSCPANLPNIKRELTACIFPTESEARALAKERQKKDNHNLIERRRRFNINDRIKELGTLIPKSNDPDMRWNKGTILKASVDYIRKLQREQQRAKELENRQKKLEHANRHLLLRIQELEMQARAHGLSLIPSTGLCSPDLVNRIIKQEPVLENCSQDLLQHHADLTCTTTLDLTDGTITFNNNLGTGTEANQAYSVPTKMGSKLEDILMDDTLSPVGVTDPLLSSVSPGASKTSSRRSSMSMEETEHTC
# GPR151 ag: activates the human receptor GPR151; Q8TDV0; PathHunter beta-arrestin GPR151 cells, luminescence; activation, % at 11.2 µM; 650,000 tested, 1% active; AID 1508602; in the data active = activation above about 4.9%
# FBW7 act: activators of human E3 ligase FBW7. 650,000 tested, 0.13% active. AlphaScreen FBW7–phospho-cyclin E peptide binding, activator screen. AID 1259310. normalized activity (activation), % at 26.1 µM; in the data active = normalized activity above about 1.9%;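 also: purified mutant Fbw7 with reduced substrate affinity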
# TEAD-YAP block: TEAD-YAP interaction inhibition; HEK-TIYL cells, TEAD-Gal4/YAP UAS-luciferase luminescence; inhibition, % at 9.12 µM; 640,000 tested, 1.4% active; in the data active = inhibition above about 32%
# Numbers stand for hits; n = inactive; ! = not active in a repeat.
SMILES,MITF primary,GPR151 ag,FBW7 act,TEAD-YAP block
Cc1cccc(NC(=O)Cc2nn(C)c(=O)c3ccccc23)c1,n,n,n,45.5
Cc1ccc(CCC(=O)Nc2ncc(Cc3ccccc3Cl)s2)o1,n,n,n,56
Cc1cc(NC(=O)c2ccc(-c3cc(Cl)ccc3Cl)o2)ccc1-c1cc2ccccc2oc1=O,n,n,n,n
CC(=O)c1ccc(NC(=O)Nc2cccc(C(=O)O)c2)cc1,n,n,n,51
C=CCN=C1NN=C(c2cc(C)n(CC=C)c2C)CS1,n,n,n,89.4
COc1ccccc1C(=O)NNc1nc2c(C)cccc2s1,n,n,n,33.0
CCOc1ccccc1N1C(=O)/C(=C/c2ccncc2)SC1=S,n,n,n,n
CC1CCCC(NC(=O)CCNc2c(N3CCCC3)c(=O)c2=O)C1C (configuration not stated),n,n,n,n
Cc1ccc(C2=NC(=O)/C(=C/c3ccccc3OCC(=O)OC(C)C)S2)cc1,n,n,n,n
COc1ccc(-c2cnc3ccc(NCCCO)nn23)cc1OC,n,n,n,36.2
CCC(C)NC(=O)Cn1c(=O)oc2cc(S(=O)(=O)NC3CCCC3)ccc21 (configuration not stated),n,n,n,n
COc1cc(Br)cc(/C=N/NC(=O)c2ccncc2)c1O,91.0,n,n,87.3
COc1cc(CN2CCN(Cc3cccc(C)c3)CC2)cc(OC)c1O,n,n,n,n
N#Cc1c(N)nc(SCC(=O)O)c(C#N)c1-c1ccc(O)cc1,n,n,n,n
COc1ccc(CCNC(=O)c2csc(Nc3ccc(N4CCOCC4)cc3)n2)cc1,n,n,n,71.4
CCCCC(=O)NC(c1ccc(OC)c(OC)c1)c1cc([N+](=O)[O-])c2cccnc2c1O (configuration not stated),51,n,n,n
Oc1ccc(/C=N/Nc2nn[nH]n2)c(O)c1O,95,n,n,n
c1coc(-c2ncc3ccccn23)c1,n,n,n,n
CCN(CC)c1ccc2cc(-c3nc(-c4ccccc4)cs3)c(=O)oc2c1,n,n,n,n
O=C(N/N=C/c1cc(Br)cc(I)c1O)c1cccnc1,n,n,n,68.3
COc1cc(Nc2nc(-c3ccc(C(N)=O)cc3)nc3c2ncn3-c2ccccc2)cc(OC)c1OC,n,n,n,n
Fc1cnc(Nc2ccc(CN3CCCCC3)cc2)nc1-c1cc(N2CCOCC2)cc(C(F)(F)F)c1,n,n,n,42
COc1ccc2[nH]c(=O)c(CN(Cc3ccccc3)C(C)=O)cc2c1,n,n,n,n
CCOC(=O)c1sc(C)c(C(=O)NC2CCCCC2)c1N,n,n,n,n
CC1Oc2nc3ccccc3cc2CN(Cc2ccc3c(c2)OCO3)C1=O (configuration not stated),n,n,n,n
SMILES,MITF primary,GPR151 ag,FBW7 act,TEAD-YAP block
COc1cccc(OC)c1C(=O)Nc1nc2c(s1)CCCC2,n,n,n,n
CCOC(=O)C1CCCN(c2cc(NCCO)c3c4c(onc24)-c2ccccc2C3=O)C1 (configuration not stated),n,n,n,n
Cc1ccc(Cn2ncc3c(NCCCN4CCOCC4)ncnc32)cc1,n,n,n,n
Cc1ccc(N2C(N)=C(C#N)C(c3cc(Br)cs3)C3=C2CCCC3=O)cc1 (configuration not stated),n,n,n,33.7
O=C(NCCc1ccccn1)C1CC12CCN(C(=O)C(c1ccccc1)C1CCCC1)CC2 (configuration not stated),n,n,n,n
COCCCNC(=O)c1ccc(SCc2cccc(OC)c2OC)c([N+](=O)[O-])c1,n,n,n,61.2
CC1=C(C(=O)Nc2ccc(C)cn2)C(c2ccsc2)C2=C(CC(C)(C)CC2=O)N1 (configuration not stated),n,n,n,55
Cc1cc(OCC(=O)Nc2ccc3oc(-c4ccccc4Br)nc3c2)cc(C)c1Cl,n,n,2.0,n
Cc1ccc2oc(-c3ccc(NC(=O)C(F)(F)F)cc3)nc2c1,n,n,n,71.3
COc1cccc(/C=N/NC(=O)c2nnn(-c3nonc3N)c2C)c1O,n,n,n,75
COc1ccc2c(-c3ccccc3)cc(NCCCN(C)C)nc2c1,68.1,n,n,n
Cc1ccn2c(-c3csc(Nc4ccc(N(C)C)cc4)n3)c(C)nc2c1,n,n,n,54
O=C(Nc1cc(Cl)ccc1C(=O)O)c1cccs1,n,n,n,n
Cc1ccc(N2C(=O)/C(=C/c3ccc(Cl)cc3)C=C2c2ccccc2)c(C)c1,n,n,n,n
CCOC1=NN(c2ccc([N+](=O)[O-])cc2)C(=O)/C1=C\c1ccc(Cl)cc1Cl,n,n,n,n
Cc1ccc(-c2nnc3n2N=C(c2ccc(O)c(O)c2)CS3)cc1,n,n,n,58.8
Cc1cc(CNCc2ccc(OCC(O)CN(C)Cc3ccccc3)cc2)nn1C (configuration not stated),n,n,n,n
O=C(Nc1ccc2nc(NC(=O)c3ccccc3Cl)sc2c1)c1ccccc1Cl,n,n,n,49
COc1ccc(CN2CCN(CCOCCO)CC2)cc1,n,n,n,n
Oc1ccc(/C=N/Nc2nn[nH]n2)cc1O,52,n,n,n
COc1ccc(CN2CCN(C(=O)c3ccccc3OC)CC2)cc1OCc1ccccc1,n,n,n,n
CC(C)OC(=O)c1sc2nc(-c3ccccc3)ccc2c1N,n,n,n,84.0
COc1cccc2sc(NC(=O)c3cccc(Br)c3)nc12,n,n,n,n
CC(Cc1ccco1)NC(=O)c1cc2ccccc2oc1=O (configuration not stated),n,n,3.0,n
CC(C)C(=O)Nc1cc(-c2nc3cc(C(C)C)ccc3o2)ccc1Cl,n,n,n,44.7
SMILES,MITF primary,GPR151 ag,FBW7 act,TEAD-YAP block
CCCNc1nc(Nc2nc3ccccc3n2C)nc2c1ncn2-c1ccccc1,n,n,n,55
Cc1c(C(=O)O)[nH]c2c1C(=O)CC(c1ccccc1)C2 (configuration not stated),n,n,n,n
O=C(c1ccc([N+](=O)[O-])c(Cl)c1)N1CCN(Cc2ccc3c(c2)OCO3)CC1,n,n,n,51
Cc1nc(C#N)c(N/N=C/c2ccc(N(C)C)cc2)o1,n,n,n,33
COC(=O)c1ccc2c(=O)n(Cc3ccc(Cl)cc3)c(=S)[nH]c2c1,n,n,n,n
CCN(c1ncnc(N)c1[N+](=O)[O-])C1CCCCC1,n,n,n,51
O=C(Nc1cccc(Cl)c1Cl)c1ccccc1[N+](=O)[O-],n,n,n,n
CCCN(CCC)Cc1c(C(=O)N/N=C/c2cccc(OC)c2)nnn1-c1nonc1N,n,n,n,n
CSCCC(NS(=O)(=O)c1ccccc1)C(=O)OCc1ccccc1F (configuration not stated),n,n,n,n
CC1CCN(c2cc(NCCC(=O)O)c3c4c(onc24)-c2ccccc2C3=O)CC1,55,n,n,n
NC(CC(=O)O)c1ccco1 (configuration not stated),n,n,n,n
Nc1ccc2nc(NC(=O)c3ccc(Cl)cc3Cl)sc2c1,n,n,n,70
O=C(Nc1ccccc1NC(=O)c1cc2ccccc2o1)c1ccccn1,n,n,n,n
COc1ccccc1CN1CCc2c(nc(N3CCCCC3C)[nH]c2=O)C1 (configuration not stated),n,n,n,n
O=C1ON=C(c2ccccc2)/C1=C\c1ccccc1OCc1ccc(Cl)cc1,67.5,n,n,n
CCN(CC)C(=O)C1CCCN(Cc2cccc([N+](=O)[O-])c2)C1 (configuration not stated),n,n,n,n
COCCNC(=O)CCC1CCN(C(=O)C#Cc2ccccc2)CC1,n,n,n,38
CCOC(=O)N1CCC(NC2CCN(c3ccc(C(=O)N(C)C)cc3)CC2)CC1,n,n,n,n
Cn1cc(-c2ccc3cnc(Nc4ccccc4)cc3c2)cn1,n,n,n,36
COc1cc(NC(=O)C2CC(=O)c3ccccc3C2)ccc1-c1cn[nH]c1 (configuration not stated),n,n,n,48
O/C(=C\c1ccc2ccccc2n1)c1ccc(O)cc1O,n,n,n,75
